Reference: PubChem BioAssay (NCATS)
Results filed as inconclusive are left out. The source made the active and inactive calls. Unless noted, calls come from the whole dose curve; as a rule, active = well fitted curve in the direction sought with a large enough effect; inconclusive = small, poorly fitted or top-dose-only effect, or another doubt; inactive = no such curve, though single readings can be large; an effect the other way counts as inactive or inconclusive.

How the values were obtained:
[1] = molecular target: Glucocorticoid receptor (Homo sapiens) (UniProt P04150); assay: GR-EFC Redistribution (AID 451; calls by dose curve; note: potency is the fitted concentration of half-maximal effect); conditions: CHO-K1 GR-EFC translocation, beta-gal luminescence, 2 h
Method in brief: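 CHO-K1 cells expressing nuclear EA and GR-ED fragments of b-gal; compounds titrated up to 46 uM final, 2 h at 37 C. GR nuclear translocation read as complemented b-gal luminescence after 1 h RT detection.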

[2] = molecular target: Mitogen-activated protein kinase 10 (Mus musculus) (UniProt Q61831); assay: JNK3 AlphaScreen Assay (AID 530; active = well fitted curve in either direction with a large enough effect, not every such curve was filed as active;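 note: kinase came from lysate of stimulated human HepG2 cells; signal reports phosphorylation of biotinylated GST-cJun 1-79 at Ser73 with 10 µM ATP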)
Method in brief: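 HepG2 lysate (IL-1b/TNFa pre-activated) + biotin-GST-cJun 1-79 + anti-pSer73 cJun; cpd titration, 15 min RT; ATP 10 uM start; Tris pH 7.6, MgCl2, DTT, vanadate; beads in EDTA buffer; AlphaScreen.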

[3] = molecular target: 3',5'-cyclic-AMP phosphodiesterase 4B (Homo sapiens) (UniProt Q07343); assay: qHTS Assay for Inhibitors of PDE-IV (AID 607; active = well fitted activation curve with a large enough effect in the main read-out, with a control signal flat, not every such curve was filed as active; note: potency is the fitted concentration of half-maximal effect)
Method in brief: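 HEK293 ACTOne cells with CNG channel (1000/well), endogenous PDE4; membrane potential dye, compounds up to 22.9 uM final. Fluorescence Ex 535/Em 590; RO 20-1724 (100 uM final) as reference.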

[4] = molecular target: Cytochrome P450 2D6 (Homo sapiens) (UniProt P10635); assay: qHTS Assay for Inhibitors and Substrates of Cytochrome P450 2D6 (AID 891);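 note: luciferin methyl ether substrate demethylated by CYP2D6 with NADPH regeneration; nearly all actives have a fitted effect of over 60% in size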
Method in brief: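 Luminescent read-out of luciferin formed by 5 nM human CYP2D6 demethylating 30 uM Luciferin-ME EGE (Km level) over 60 min at room temperature after NADPH regeneration addition. Data normalized to full inhibition by 1.43 uM quinidine.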

[5] = molecular target: Cytochrome P450 2C19 (Homo sapiens) (UniProt P33261); assay: qHTS Assay for Inhibitors and Substrates of Cytochrome P450 2C19 (AID 899); note: nearly all actives have a fitted effect of over 60% in size; note: potency is the fitted concentration of half-maximal effect
Method in brief: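 Luminescent read-out of luciferin formed from Luciferin-H EGE (10uM, equal to KM). Enzyme 5nM in 50mM KPO4; compound added, 10 min at 37C, then NADPH regenerating system for 60 min at 37C. Full inhibition defined by 57uM ketoconazole.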

[6] = molecular target: Cytochrome P450 2C9 (Homo sapiens) (UniProt P11712); assay: qHTS Assay for Inhibitors and Substrates of Cytochrome P450 2C9 (AID 883); note: nearly all actives have a fitted effect of over 60% in size
Method in brief: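 10nM CYP2C9 + 100uM Luciferin-H (=KM), 25mM KPO4; cpd 10 min 37C; NADPH regen, 60 min 37C; stop/detect with P450 Glo-Buffer 20 min; luminescence. Norm. to 57uM sulphaphenazole as full inhibition.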

[7] = molecular target: Luciferin 4-monooxygenase (Photinus pyralis) (UniProt P08659); assay: Biochemical firefly luciferase enzyme assay for NPC (AID 624030);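 note: purified P. pyralis luciferase at 10 nM with luciferin and ATP substrate; nearly all actives have a fitted effect of over 70% in size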
Method in brief: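 Purified P. pyralis luciferase at 10 nM in 50 mM Tris Acetate (final), luminescence read within 5 minutes of enzyme addition to compounds. Activity normalised to PTC124 versus DMSO; concentration-response curves classed by r2, magnitude and activity.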

[8] = S16 Schwann cell viability assay (CellTiter-Glo assay) (AID 624031);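 note: native untransfected S16 rat Schwann cells; cellular ATP luminescence as a viability measure; nearly all actives have a fitted effect of over 70% in size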
Method in brief: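 Concentration-effect curves come from CellTiter-Glo luminescence of S16 rat Schwann cells after 24 h compound exposure. Each reading was normalized to DMSO wells (0%) and wells without cells, and curves were ranked by r2 and response magnitude.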

[9] = S16 Schwann cell PMP22 intronic element firefly luciferase assay (AID 624032); note: nearly all actives have a fitted effect of over 30% in size; note: potency is the fitted concentration of half-maximal effect
Method in brief: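 Rat S16 Schwann cells stably carrying firefly luciferase driven by a PMP22 intronic element, in 10% FBS, treated 24 h at 37 C. ONE-Glo luminescence normalized to PTC124 control and DMSO (0%); curves classed by r2, magnitude and activity.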

PC26 = assay: qHTS profiling for inhibitors of Plasmodium falciparum proliferation (AID 504749); note: nearly all actives have a fitted effect of over 60% in size; conditions: P. falciparum in erythrocytes, SYBR Green DNA, 72 h; series mostly up to 28.7 µM
Method in brief: (§1)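 SYBR Green fluorescence (ex 485 nm, em 535 nm) reports parasite DNA after 72 h compound exposure of infected red cells at 0.3% parasitemia, 2.5% hematocrit; signal normalized to 0.29 uM artemisinin and vehicle wells.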

PC49 = assay: as above; conditions: P. falciparum in erythrocytes, SYBR Green DNA, 72 h; series mostly up to 28.7 µM
Method in brief: as §1

TAB109 = assay: as above; conditions: P. falciparum in erythrocytes, SYBR Green DNA, 72 h; series mostly up to 28.7 µM
Method in brief: as §1

[10] = S16 Schwann cell PMP22 intronic element beta-lactamase assay (AID 624044; calls by dose curve; note: nearly all actives have a fitted effect of over 15% in size); conditions: S16 rat Schwann cells, PMP22 element beta-lactamase FRET, 24 h; ratio activity, negative = inhibition: at 38.3 µM (top of the series)
Method in brief: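 Beta-lactamase reporter under a PMP22 intronic regulatory element in stable S16 rat Schwann cells; 24 h compound exposure. 460 nm blue signal normalized between DMSO (0%) and potassium clavulanate, with 535 nm FRET tracking viability; curves classed by r2 and response.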

[11] = molecular target: Cytochrome P450 3A4 (Homo sapiens) (UniProt P08684); assay: qHTS Assay for Inhibitors and Substrates of Cytochrome P450 3A4 (AID 884); note: nearly all actives have a fitted effect of over 50% in size
Method in brief: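 Luminescent readout of luciferin produced by CYP3A4 (20 nM) dealkylation of Luciferin-PPXE, 25 uM (its KM). NADPH-driven reaction ran 60 min at RT after 10 min compound preincubation; data scaled to 57 uM ketoconazole as 100% inhibition.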

[12] = Confirmation and Secondary Assay for Modulators of Hemoglobin Beta Chain Splicing at IVS2 654 locus (AID 910);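 note: HeLa cells stably carrying EGFP split by mutant beta-globin IVS2-654 intron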
Method in brief: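 HeLa cells stably expressing EGFP interrupted by β-globin IVS2-654 intron, seeded overnight in Opti-MEM/2% FCS, then treated 2 days at 37 °C. Restored splicing read as total peak GFP intensity per well by laser scanning cytometry (488 nm excitation, 500–520 nm emission); 500 nM antisense PNA as control.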

Measured: Potency

Cytochrome P450 2D6 (Homo sapiens), sequence (P10635 whole entry, looked up): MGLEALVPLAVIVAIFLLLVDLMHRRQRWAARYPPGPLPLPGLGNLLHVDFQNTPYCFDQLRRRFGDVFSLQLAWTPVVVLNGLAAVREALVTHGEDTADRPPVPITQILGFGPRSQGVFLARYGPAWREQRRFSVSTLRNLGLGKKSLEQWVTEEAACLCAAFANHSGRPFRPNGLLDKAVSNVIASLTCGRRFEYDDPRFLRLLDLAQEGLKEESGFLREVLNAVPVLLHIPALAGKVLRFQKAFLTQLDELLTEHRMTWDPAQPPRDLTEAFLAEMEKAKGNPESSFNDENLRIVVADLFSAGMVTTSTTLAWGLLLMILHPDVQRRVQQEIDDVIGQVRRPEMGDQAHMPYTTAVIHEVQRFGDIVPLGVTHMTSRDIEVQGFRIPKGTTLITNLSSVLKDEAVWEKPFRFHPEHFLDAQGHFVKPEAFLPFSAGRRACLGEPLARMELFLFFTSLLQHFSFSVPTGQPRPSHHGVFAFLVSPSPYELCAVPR
Glucocorticoid receptor (Homo sapiens), sequence (P04150 whole entry, looked up, the tested form may be a part): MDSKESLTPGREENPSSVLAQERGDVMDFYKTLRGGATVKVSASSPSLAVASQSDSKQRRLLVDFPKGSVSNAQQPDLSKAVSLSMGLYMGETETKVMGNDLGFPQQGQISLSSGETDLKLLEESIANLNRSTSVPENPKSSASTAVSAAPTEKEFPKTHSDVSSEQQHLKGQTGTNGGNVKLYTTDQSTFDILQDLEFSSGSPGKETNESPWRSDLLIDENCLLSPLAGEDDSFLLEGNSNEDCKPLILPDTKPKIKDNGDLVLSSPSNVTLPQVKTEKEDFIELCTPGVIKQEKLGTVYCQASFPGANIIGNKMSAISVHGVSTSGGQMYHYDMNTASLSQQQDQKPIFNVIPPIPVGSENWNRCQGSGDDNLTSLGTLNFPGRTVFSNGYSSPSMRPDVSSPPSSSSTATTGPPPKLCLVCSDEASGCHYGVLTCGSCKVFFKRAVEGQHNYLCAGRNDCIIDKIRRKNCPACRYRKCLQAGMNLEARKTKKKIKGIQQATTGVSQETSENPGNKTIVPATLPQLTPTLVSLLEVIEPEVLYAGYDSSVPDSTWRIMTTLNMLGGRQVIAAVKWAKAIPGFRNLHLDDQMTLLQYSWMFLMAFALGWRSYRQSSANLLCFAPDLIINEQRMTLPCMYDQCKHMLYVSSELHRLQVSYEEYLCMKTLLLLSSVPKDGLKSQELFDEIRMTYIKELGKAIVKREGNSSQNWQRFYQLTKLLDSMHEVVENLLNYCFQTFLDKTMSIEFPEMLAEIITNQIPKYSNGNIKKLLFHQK
3',5'-cyclic-AMP phosphodiesterase 4B (Homo sapiens), sequence (Q07343 whole entry, looked up): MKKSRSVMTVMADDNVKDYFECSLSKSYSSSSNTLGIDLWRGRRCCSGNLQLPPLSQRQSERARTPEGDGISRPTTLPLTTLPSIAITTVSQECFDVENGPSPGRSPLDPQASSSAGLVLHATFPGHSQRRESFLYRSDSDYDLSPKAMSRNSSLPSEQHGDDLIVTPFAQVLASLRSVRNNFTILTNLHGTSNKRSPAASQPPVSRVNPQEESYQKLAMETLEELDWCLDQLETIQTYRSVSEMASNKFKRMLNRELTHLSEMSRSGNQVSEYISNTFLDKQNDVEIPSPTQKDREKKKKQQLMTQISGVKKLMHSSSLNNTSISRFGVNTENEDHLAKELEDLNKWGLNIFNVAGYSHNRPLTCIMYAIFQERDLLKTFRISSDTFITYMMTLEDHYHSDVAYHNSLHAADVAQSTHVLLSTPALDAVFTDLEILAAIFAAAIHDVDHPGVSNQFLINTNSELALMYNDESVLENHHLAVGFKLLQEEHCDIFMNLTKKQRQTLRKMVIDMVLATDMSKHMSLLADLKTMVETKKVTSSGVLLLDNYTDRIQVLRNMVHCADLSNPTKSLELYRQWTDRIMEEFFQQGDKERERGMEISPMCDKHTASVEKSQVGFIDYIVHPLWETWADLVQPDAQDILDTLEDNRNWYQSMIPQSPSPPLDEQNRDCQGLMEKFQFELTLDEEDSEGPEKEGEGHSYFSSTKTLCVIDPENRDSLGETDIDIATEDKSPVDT
Cytochrome P450 2C19 (Homo sapiens), sequence (P33261 whole entry, looked up): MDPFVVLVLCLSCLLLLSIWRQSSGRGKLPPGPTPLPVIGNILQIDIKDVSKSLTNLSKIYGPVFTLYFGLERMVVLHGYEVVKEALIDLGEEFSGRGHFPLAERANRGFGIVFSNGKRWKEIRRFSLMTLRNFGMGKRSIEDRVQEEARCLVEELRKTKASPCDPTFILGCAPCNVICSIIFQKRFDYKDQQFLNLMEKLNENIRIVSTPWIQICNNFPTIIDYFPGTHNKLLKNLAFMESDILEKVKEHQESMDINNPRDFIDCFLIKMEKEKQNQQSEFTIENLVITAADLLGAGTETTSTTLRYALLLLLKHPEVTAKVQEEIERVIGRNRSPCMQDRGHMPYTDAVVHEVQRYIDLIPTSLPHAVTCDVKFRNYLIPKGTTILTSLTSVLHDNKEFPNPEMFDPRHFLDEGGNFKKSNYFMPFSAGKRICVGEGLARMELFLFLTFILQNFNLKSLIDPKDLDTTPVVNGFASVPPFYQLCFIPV
Luciferin 4-monooxygenase (Photinus pyralis), sequence (P08659 whole entry, looked up): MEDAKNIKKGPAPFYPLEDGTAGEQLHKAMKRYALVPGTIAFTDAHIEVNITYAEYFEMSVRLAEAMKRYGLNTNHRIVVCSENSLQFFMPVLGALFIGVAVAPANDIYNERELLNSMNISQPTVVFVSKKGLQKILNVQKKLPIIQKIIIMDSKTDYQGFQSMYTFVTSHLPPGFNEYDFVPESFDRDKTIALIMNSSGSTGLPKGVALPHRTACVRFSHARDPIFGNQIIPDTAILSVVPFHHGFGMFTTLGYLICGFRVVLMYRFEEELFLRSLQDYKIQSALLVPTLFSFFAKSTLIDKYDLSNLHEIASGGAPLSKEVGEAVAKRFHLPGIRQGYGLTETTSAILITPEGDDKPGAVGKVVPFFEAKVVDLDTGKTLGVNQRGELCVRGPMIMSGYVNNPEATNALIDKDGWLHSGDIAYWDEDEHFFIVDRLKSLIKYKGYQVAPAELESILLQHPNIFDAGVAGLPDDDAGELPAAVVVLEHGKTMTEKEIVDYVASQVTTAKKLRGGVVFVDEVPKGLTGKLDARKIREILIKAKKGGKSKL
Cytochrome P450 2C9 (Homo sapiens), sequence (P11712 whole entry, looked up): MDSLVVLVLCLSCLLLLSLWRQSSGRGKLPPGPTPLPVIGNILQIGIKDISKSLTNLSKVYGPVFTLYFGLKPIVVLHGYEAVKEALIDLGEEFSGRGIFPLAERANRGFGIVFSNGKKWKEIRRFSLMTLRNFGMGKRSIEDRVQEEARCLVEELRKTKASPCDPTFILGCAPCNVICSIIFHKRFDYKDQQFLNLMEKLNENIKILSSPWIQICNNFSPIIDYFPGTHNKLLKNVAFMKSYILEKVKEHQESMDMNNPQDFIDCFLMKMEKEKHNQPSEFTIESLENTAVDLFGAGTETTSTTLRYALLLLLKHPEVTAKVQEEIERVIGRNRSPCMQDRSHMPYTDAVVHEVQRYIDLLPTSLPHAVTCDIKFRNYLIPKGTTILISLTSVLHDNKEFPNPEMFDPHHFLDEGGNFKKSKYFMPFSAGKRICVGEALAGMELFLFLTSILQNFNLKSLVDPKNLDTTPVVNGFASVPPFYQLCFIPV
Cytochrome P450 3A4 (Homo sapiens), sequence (P08684 whole entry, looked up): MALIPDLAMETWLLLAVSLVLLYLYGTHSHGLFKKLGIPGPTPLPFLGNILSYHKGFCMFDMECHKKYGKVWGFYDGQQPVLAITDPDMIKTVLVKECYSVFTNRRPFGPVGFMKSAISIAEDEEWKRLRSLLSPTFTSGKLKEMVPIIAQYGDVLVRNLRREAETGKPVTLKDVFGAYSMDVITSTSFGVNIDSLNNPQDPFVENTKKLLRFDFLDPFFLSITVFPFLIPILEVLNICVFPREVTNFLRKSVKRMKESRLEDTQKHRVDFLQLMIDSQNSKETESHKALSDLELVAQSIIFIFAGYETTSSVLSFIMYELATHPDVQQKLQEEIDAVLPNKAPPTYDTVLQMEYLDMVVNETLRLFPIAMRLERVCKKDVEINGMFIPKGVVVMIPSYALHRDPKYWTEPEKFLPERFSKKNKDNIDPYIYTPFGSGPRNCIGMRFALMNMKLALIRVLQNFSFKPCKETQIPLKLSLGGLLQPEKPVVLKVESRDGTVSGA

CC(C)[C@@H](CC(=O)N[C@@H]1CCCC[C@H]1C(=O)N[C@H](CC(=O)N[C@@H](CCC(=O)O)CC(=O)O)Cc1ccccc1)NC(=O)C[C@H](Cc1ccccc1)NC(=O)[C@@H]1CNCC[C@H]1N
inactive: [1] > 46 µM | [2] | [3] | [4] | [5]

NCCC[C@@H](CC(=O)N[C@@H]1CCCC[C@H]1C(=O)N[C@H](CC(=O)N[C@@H](CCC(=O)O)CC(=O)O)Cc1ccccc1)NC(=O)C[C@H](Cc1ccccc1)NC(=O)[C@@H]1CNCC[C@H]1N
inactive: [1] > 46 µM | [3] | [6] | [4] | [5]

CC(C)C[C@@H](CC(=O)N[C@@H](CCC(=O)O)CC(=O)O)NC(=O)[C@@H]1CNCC[C@H]1NC(=O)C[C@H](CCCN)NC(=O)C[C@H](Cc1c[nH]c2ccccc12)NC(=O)[C@@H]1CCCC[C@H]1N
inactive: [1] > 46 µM | [2] | [3] | [6] | [4] | [5]

NCCC[C@@H](CC(=O)N[C@@H]1CCCC[C@H]1C(=O)N[C@H](CC(=O)N[C@@H](CCC(=O)O)CC(=O)O)Cc1c[nH]c2ccccc12)NC(=O)C[C@H](Cc1ccccc1)NC(=O)[C@@H]1CCCC[C@H]1N
inactive: [1] > 46 µM | [2] | [3] | [6] | [4] | [5]

CC(C)[C@@H](CC(=O)N[C@@H]1CCCC[C@H]1C(=O)N[C@H](CC(=O)N[C@@H](CCC(=O)O)CC(=O)O)Cc1ccccc1)NC(=O)C[C@H](Cc1c[nH]c2ccccc12)NC(=O)[C@@H]1CNCC[C@H]1N
inactive: [1] > 46 µM | [3] | [6] | [5]

CC(C)C[C@@H](CC(=O)N[C@H](CC(=O)N[C@@H]1CCNC[C@H]1C(=O)N[C@H](CC(=O)N[C@@H](CCC(=O)O)CC(=O)O)Cc1c[nH]c2ccccc12)C(C)C)NC(=O)[C@@H]1CCCC[C@H]1N
inactive: [1] > 46 µM | [3] | [5]

CC(C)C[C@@H](CC(=O)N[C@H](CC(=O)N[C@@H]1CCCC[C@H]1C(=O)N[C@H](CC(=O)N[C@@H](CCC(=O)O)CC(=O)O)Cc1ccccc1)C(C)C)NC(=O)[C@@H]1CCCC[C@H]1N
inactive: [1] > 46 µM | [2] | [3] | [5]

CC(C)C[C@@H](CC(=O)N[C@@H](CCCN)CC(=O)N[C@@H]1CCNC[C@H]1C(=O)N[C@H](CC(=O)N[C@@H](CCC(=O)O)CC(=O)O)CC(C)C)NC(=O)[C@@H]1CCCC[C@H]1N
inactive: [1] > 46 µM | [2] | [3] | [4]
active: [5] 15.8 µM

CC(C)C[C@@H](CC(=O)N[C@@H](CCCN)CC(=O)N[C@@H]1CCCC[C@H]1C(=O)N[C@H](CC(=O)N[C@@H](CCC(=O)O)CC(=O)O)CC(C)C)NC(=O)[C@@H]1CNCC[C@H]1N
inactive: [1] > 46 µM | [2] | [3] | [4] | [5]

NCCC[C@@H](CC(=O)N[C@@H]1CCCC[C@H]1C(=O)N[C@H](CC(=O)N[C@@H](CCC(=O)O)CC(=O)O)Cc1ccccc1)NC(=O)C[C@H](Cc1c[nH]c2ccccc12)NC(=O)[C@@H]1CNCC[C@H]1N
active: [3] 1.58 µM
inactive: [1] > 46 µM | [6] | [4] | [5]

CC(C)C[C@@H](CC(=O)N[C@@H](CCCN)CC(=O)N[C@@H]1CCNC[C@H]1C(=O)N[C@H](CC(=O)N[C@@H](CCC(=O)O)CC(=O)O)CC(C)C)NC(=O)[C@@H]1CNCC[C@H]1N
inactive: [1] > 46 µM | [2] | [3] | [4] | [5]

C=C/C(=C\C)C[C@@H](CC(=O)N[C@@H](CCC(=O)O)CC(=O)O)NC(=O)[C@@H]1CNCC[C@H]1NC(=O)C[C@@H](NC(=O)C[C@H](Cc1ccccc1)NC(=O)[C@@H]1CCCC[C@H]1N)C(C)C
inactive: [1] > 46 µM | [2] | [3] | [6] | [4] | [5]

NCCC[C@@H](CC(=O)N[C@@H]1CCCC[C@H]1C(=O)N[C@H](CC(=O)N[C@@H](CCC(=O)O)CC(=O)O)Cc1ccccc1)NC(=O)C[C@H](Cc1c[nH]c2ccccc12)NC(=O)[C@@H]1CCCC[C@H]1N
inactive: [1] > 46 µM | [3] | [4] | [5]

NCCC[C@@H](CC(=O)N[C@@H]1CCNC[C@H]1C(=O)N[C@H](CC(=O)N[C@@H](CCC(=O)O)CC(=O)O)Cc1c[nH]c2ccccc12)NC(=O)C[C@H](Cc1ccccc1)NC(=O)[C@@H]1CCCC[C@H]1N
inactive: [1] > 46 µM | [3] | [6] | [4] | [5]

NCCC[C@@H](CC(=O)N[C@@H]1CCCC[C@H]1C(=O)N[C@H](CC(=O)N[C@@H](CCC(=O)O)CC(=O)O)Cc1ccccc1)NC(=O)C[C@H](Cc1ccccc1)NC(=O)[C@@H]1CCCC[C@H]1N
inactive: [1] > 46 µM | [3] | [4] | [5]

CC(C)C[C@@H](CC(=O)N[C@@H](CCCN)CC(=O)N[C@@H]1CCNC[C@H]1C(=O)N[C@H](CC(=O)N[C@@H](CCC(=O)O)CC(=O)O)Cc1ccccc1)NC(=O)[C@@H]1CCCC[C@H]1N
inactive: [1] > 46 µM | [3] | [6] | [5]

CO/N=C(/C(=O)N[C@@H]1C(=O)N2C(C(=O)O)=C(C[n+]3ccc(N)n3CCO)CS[C@H]12)c1csc(N)n1
inactive: [7] | [8] | [9] | PC26 | PC49 | TAB109

CCCCN1CC(O)C(O)C(O)C1CO (stereo not given)
inactive: [7] | [8] | [9] | [10] | PC26 | PC49 | TAB109

O=c1[nH]c(=O)n(C2C[C@H](O)[C@@H](CO)O2)cc1C(F)(F)F (stereo not given in full)
inactive: [7] | [8] | PC26 | PC49 | TAB109
active: [9] 510 nM

Cc1cn([C@H]2CC(F)[C@@H](CO)O2)c(=O)[nH]c1=O (stereo not given in full)
inactive: [7] | [8] | [9] | [10] | PC26 | PC49 | TAB109

CNC1C(O)C(OC2C(N)CC(N)C(OC3OC(CN)=CCC3N)C2O)OCC1(C)O (stereo not given)
inactive: [7] | [8] | [9] | PC26 | PC49 | TAB109

CO/N=C(/C(=O)N[C@H]1C(=O)N2C(C(=O)O)=C(COC(C)=O)CSC12)c1csc(N)n1 (stereo not given in full)
inactive: [11] | [12]
